Experiments:
[1] = biological target: T1, Aspartate--tRNA(Asp/Asn) ligase (Mycobacterium tuberculosis (strain ATCC 25618 / H37Rv)) (UniProt P9WFW3); assay: Assay for Asp RNA synthetase-1 from Mycobacterium tuberculosis; type: functional; set-up: scale not given: direction of the effect not stated beside the values; conditions: 30 µM; further: in the data most compounds retested in dose-response had high values
T1 sequence (whole entry): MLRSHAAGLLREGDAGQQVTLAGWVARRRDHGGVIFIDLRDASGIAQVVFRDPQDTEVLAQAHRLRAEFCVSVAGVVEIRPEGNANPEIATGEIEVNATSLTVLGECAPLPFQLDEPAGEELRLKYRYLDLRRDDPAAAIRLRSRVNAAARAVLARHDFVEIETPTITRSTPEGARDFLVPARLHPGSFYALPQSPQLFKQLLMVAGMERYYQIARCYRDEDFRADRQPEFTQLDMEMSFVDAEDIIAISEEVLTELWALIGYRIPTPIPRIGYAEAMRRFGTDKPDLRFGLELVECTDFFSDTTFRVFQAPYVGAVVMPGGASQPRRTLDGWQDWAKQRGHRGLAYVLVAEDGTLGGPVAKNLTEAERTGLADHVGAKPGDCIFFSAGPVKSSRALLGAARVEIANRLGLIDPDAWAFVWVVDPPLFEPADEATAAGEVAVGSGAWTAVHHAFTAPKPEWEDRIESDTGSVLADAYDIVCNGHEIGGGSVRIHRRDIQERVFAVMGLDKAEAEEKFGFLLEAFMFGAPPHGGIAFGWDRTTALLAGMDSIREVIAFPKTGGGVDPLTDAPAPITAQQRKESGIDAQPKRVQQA

[2] = biological target: Shiga toxin 2 (Escherichia coli O157:H7) (UniProt P09385+P09386); assay: E. coli 0.157:H7 Shiga Toxin SOP - stx2 screening assay; type: functional; set-up: scale not given: direction of the effect not stated beside the values; conditions: 30 µM

Compound	Percent Effect [1]	Percent Effect [2]
O=C(Nc1ccnc(OC2CCOC2)c1)C1CCC1 (configuration not stated)	-4.32%	-20.1%
COc1ccccc1C(O)CNC(=O)NCc1cccnc1OC (configuration not stated)	-0.742%	9.52%
O=C(Nc1nccs1)N(CCO)Cc1ccsc1	-2.48%	-3.95%
O=C([C@H]1C[C@H]2OCC[C@H]2N(C(=O)c2ccncc2)C1)N1CCCCO1	-3.79%	-6.05%
CC(C)CC(=O)N1C[C@@H]2CCN(c3ncccn3)C[C@@H]2C1	4.21%	-21.6%
Clc1ccc2cccnc2c1CN1CCCC1Cn1cncn1 (configuration not stated)	-0.524%	0.609%
Cn1ncc2c(=O)[nH]c(CN(Cc3cccc(F)c3)C3CC3)nc21	-6.19%	3.9%
COCCCNC(=O)N1CCCC(c2nncn2C)C1 (configuration not stated)	1.97%	21.1%
CC(C)c1nnc2n1CCN(C(=O)c1cccc(C(F)(F)F)c1)C2	0.896%	-0.987%
CS(=O)(=O)N1CCN(CC(O)COc2ccc(F)cc2)CC1 (configuration not stated)	1.99%	26.7%
Cc1nc(N2CCN(C)CC2)ncc1C(=O)N1CCC(O)(CO)CC1	3.4%	5.75%
O=C(c1cc(C2CC2)[nH]n1)N1CCN(Cc2ccsc2)CC1	-6.85%	-27.3%
CN(C)CCOCC1CN(C(=O)[C@H]2CCCO2)Cc2ccnn2C1 (some centres not stated)	0.379%	-15.2%
CCc1ccc(-n2c(=O)[nH]c3nc(N4CCSCC4)ncc3c2=O)cc1	15.3%	-13.5%
Cc1csc(N2CCN(C(=O)CCNc3ncccn3)CC2)n1	1.38%	21.6%
CC(C)n1ccnc1C1CCN(Cc2ccc(Cl)c(F)c2)CC1	9.45%	-39.8%
Cc1cccc(NC2CCN(C(=O)Nc3cccc4[nH]ccc34)CC2)n1	-0.4%	-50%
CN(C)c1ccc(C(=O)NCC2(O)CCOCC2)cc1	-2.13%	-12.5%
OCCn1nccc1C1CCN(CCCOc2ccc(F)cc2)CC1	1.85%	4.26%
CC(=O)N(Cc1ncc(C)o1)C1CCN(Cc2ccncc2Cl)C1 (configuration not stated)	2.91%	16%
CCn1nc(CNC(=O)C2CC(=O)N(C3CCCC3)C2)c2ccccc21 (configuration not stated)	2.02%	-13.1%
CN1CCN(C(=O)c2cnc3c(cnn3C3CCCC3)c2)CC1	-4%	-2.45%
CCc1noc(C(C)N2CCC(N3CCCC3)CC2)n1 (configuration not stated)	-8.83%	-5.16%
N#Cc1ccc(CNC(=O)NC2CCN(CC(F)F)CC2)cc1	-4.22%	-8.96%
c1ccc(Cn2cccn2)c(CNCC2CNc3ccnn3C2)c1 (configuration not stated)	1.88%	-40.7%
CN(CCN1CCOCC1)C(=O)CCc1cccc(Cl)c1	-4.7%	-13.5%

Compound	Percent Effect [1]	Percent Effect [2]
CC1CCN(CCCNS(=O)(=O)c2cccc(F)c2)CC1	11.5%	-61.6%
CCc1ccc(S(=O)(=O)Nc2c(C)cccc2C(=O)O)s1	0.112%	25.9%
COc1cc(C(=O)Nc2c(C)noc2C)ccc1C	-3.4%	-5.89%
Cc1noc([C@@]23CCO[C@@H]2CCN(C(=O)C2CCOCC2)C3)n1	0.117%	-4.33%
CC(C)OCCOCc1cccc(NC(=O)NCc2ccccn2)c1	8.32%	-20.3%
COc1cc(N2CCCC(c3nccn3CCN(C)C)C2)nc(N)n1 (configuration not stated)	-3.58%	23.8%
CCc1nnc2n1CCN(Cc1nc(-c3ccoc3)no1)C2	-5.61%	-17.8%
CCNc1cc2c(nn1)CCN(C(=O)CC1CCCCC1)C2	-7.97%	-4.17%
CN(Cc1cnn(C)c1)C(=O)NC1CCN(c2ncccn2)CC1	-1.27%	10.9%
Cc1csc(CNC(=O)NCCc2ccc3c(c2)OCCO3)n1	-5.39%	-15.4%
Cc1nc(COCc2cnc3n2CCN(C2CCC2)C3C)cs1 (configuration not stated)	-4.78%	-5.21%
CCN(CCNC(=O)c1ccccc1Br)C1CC1	-1.24%	9.65%
CC(=O)N1CCN(C(=O)CN2CCc3c(ncn3C3CC3)C2)CC1	1.82%	-27.5%
CC(C)Cc1ccc(S(=O)(=O)Nc2ccc(=O)n(C)c2)cc1	30.2%	-23.8%
CCn1c(C)nnc1CN(C)C1CCN(CCc2ccncc2)C1 (configuration not stated)	2.19%	13.6%
CN1CC(=O)N(c2ccccc2)CC12CCN(Cc1nccs1)C2 (configuration not stated)	4.78%	-21.2%
Cc1csc([C@@H]2C[C@@H]3CCN(C(=O)c4cc(C)on4)C[C@H]3O2)n1	0.801%	-17.6%
COc1ccccc1OCc1cc(C(=O)N2CCN[C@H](C)C2)n[nH]1	0.167%	-31.9%
COc1ccc(F)c(CN2CCC(c3cc(O)nc(C)n3)C2)c1 (configuration not stated)	-6.3%	-8.55%
Cc1cc(C(=O)NCCn2nc3ccccn3c2=O)[nH]n1	-1.59%	-43.7%
CC1CCN(c2ncc3c(n2)CN(c2ccc4c(c2)OCO4)C3=O)CC1	10.8%	-21.4%
Cc1ncc2c(n1)CN(Cc1nnc(-c3occc3C)o1)CC2	12.2%	-43.7%
CCn1cnnc1CNC(=O)NC(C)C(C)C (configuration not stated)	-2.43%	7.89%
CCOc1ccccc1OC1CCN(C(=O)c2cc[nH]n2)CC1	0.989%	39.1%
O=C(c1cc(COc2ccc3c(c2)OCO3)[nH]n1)N1CCCC1	0.912%	-23.7%
